# B1: unnamed (peptide)
# chain: GERSRPLVISILSSA
# B2: unnamed (peptide)
# chain: NAGIRPKFILALNDE
# Experiments:
# Assay in all cases: SPOT peptide array binding signal intensity (averaged, normalized) (arbitrary units (background-subtracted, floor 0; scale differs between SH3 domains)); higher = stronger binding of the SH3 domain to the peptide
# AgAbp1 = target: AgAbp1
# Procedure, shortened: (§1)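 To measure binding, SH3 domains from four yeast species were fused to GST, expressed in E. coli BL21(DE3) and purified on glutathione Sepharose. Each domain was incubated at 10 μg/ml overnight at 4°C on cellulose membranes with synthetic 15-mer peptides whose cysteines were replaced by serines. Anti-GST antibody, an HRP anti-mouse secondary and luminol were used for detection, and images were quantified with Genespotter. Reported binding signal is normalized, background-subtracted spot intensity averaged over replicates, in arbitrary units that differ between domains.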
# AgBbc1 = target: AgBbc1
# Procedure, shortened: as §1
# AgBem1-D1 = target: AgBem1-D1
# Procedure, shortened: as §1
# AgBzz1-D1 = target: AgBzz1-D1
# Procedure, shortened: as §1
# AgBzz1-D2 = target: AgBzz1-D2
# Procedure, shortened: as §1
# AgCyk3 = target: AgCyk3
# Procedure, shortened: as §1
# AgFus1 = target: AgFus1
# Procedure, shortened: as §1
# AgHof1 = target: AgHof1
# Procedure, shortened: as §1
# AgHse1 = target: AgHse1
# Procedure, shortened: as §1
# AgLsb1 = target: AgLsb1
# Procedure, shortened: as §1
# AgLsb4 = target: AgLsb4
# Procedure, shortened: as §1
# AgMyo5 = target: AgMyo5
# Procedure, shortened: as §1
# AgNbp2 = target: AgNbp2
# Procedure, shortened: as §1
# AgRvs167 = target: AgRvs167
# Procedure, shortened: as §1
# AgSho1 = target: AgSho1
# Procedure, shortened: as §1
# AgSla1-D1-D2 = target: AgSla1-D1-D2
# Procedure, shortened: as §1
# AgSla1-D3 = target: AgSla1-D3
# Procedure, shortened: as §1
# CaAbp1-D1 = target: CaAbp1-D1
# Procedure, shortened: as §1
# CaAbp1-D2 = target: CaAbp1-D2
# Procedure, shortened: as §1
# CaBbc1 = target: CaBbc1
# Procedure, shortened: as §1
# CaBem1-D1 = target: CaBem1-D1
# Procedure, shortened: as §1
# CaBzz1-D1 = target: CaBzz1-D1
# Procedure, shortened: as §1
# CaBzz1-D2 = target: CaBzz1-D2
# Procedure, shortened: as §1
# CaCyk3 = target: CaCyk3
# Procedure, shortened: as §1
# CaFus1 = target: CaFus1
# Procedure, shortened: as §1
# CaHof1 = target: CaHof1
# Procedure, shortened: as §1
# CaHse1 = target: CaHse1
# Procedure, shortened: as §1
# CaLsb1 = target: CaLsb1
# Procedure, shortened: as §1
# CaLsb4 = target: CaLsb4
# Procedure, shortened: as §1
# CaMyo5 = target: CaMyo5
# Procedure, shortened: as §1
# CaNbp2 = target: CaNbp2
# Procedure, shortened: as §1
# CaRvs167 = target: CaRvs167
# Procedure, shortened: as §1
# CaRvs167-3 = target: CaRvs167-3
# Procedure, shortened: as §1
# CaSho1 = target: CaSho1
# Procedure, shortened: as §1
# CaSla1-D1-D2 = target: CaSla1-D1-D2
# Procedure, shortened: as §1
# CaSla1-D3 = target: CaSla1-D3
# Procedure, shortened: as §1
# ScAbp1 = target: ScAbp1
# Procedure, shortened: as §1
# ScBbc1 = target: ScBbc1
# Procedure, shortened: as §1
# ScBem1-D1 = target: ScBem1-D1
# Procedure, shortened: as §1
# ScBzz1-D1 = target: ScBzz1-D1
# Procedure, shortened: as §1
# ScBzz1-D2 = target: ScBzz1-D2
# Procedure, shortened: as §1
# ScCyk3 = target: ScCyk3
# Procedure, shortened: as §1
# ScFus1 = target: ScFus1
# Procedure, shortened: as §1
# ScHof1 = target: ScHof1
# Procedure, shortened: as §1
# ScHse1 = target: ScHse1
# Procedure, shortened: as §1
# ScLsb1 = target: ScLsb1
# Procedure, shortened: as §1
# ScLsb2 = target: ScLsb2
# Procedure, shortened: as §1
# ScLsb3 = target: ScLsb3
# Procedure, shortened: as §1
# ScLsb4 = target: ScLsb4
# Procedure, shortened: as §1
# ScMyo3 = target: ScMyo3
# Procedure, shortened: as §1
# ScMyo5 = target: ScMyo5
# Procedure, shortened: as §1
# ScNbp2 = target: ScNbp2
# Procedure, shortened: as §1
# ScPex13 = target: ScPex13
# Procedure, shortened: as §1
# ScRvs167 = target: ScRvs167
# Procedure, shortened: as §1
# ScSho1 = target: ScSho1
# Procedure, shortened: as §1
# ScSla1-D1-D2 = target: ScSla1-D1-D2
# Procedure, shortened: as §1
# ScSla1-D3 = target: ScSla1-D3
# Procedure, shortened: as §1
# SpAbp1-D1 = target: SpAbp1-D1
# Procedure, shortened: as §1
# SpBbc1 = target: SpBbc1
# Procedure, shortened: as §1
# SpBzz1-D1 = target: SpBzz1-D1
# Procedure, shortened: as §1
# SpBzz1-D2 = target: SpBzz1-D2
# Procedure, shortened: as §1
# SpCyk3 = target: SpCyk3
# Procedure, shortened: as §1
# SpHof1 = target: SpHof1
# Procedure, shortened: as §1
# SpHof1-2 = target: SpHof1-2
# Procedure, shortened: as §1
# SpHof1-3 = target: SpHof1-3
# Procedure, shortened: as §1
# SpHse1 = target: SpHse1
# Procedure, shortened: as §1
# SpLsb1 = target: SpLsb1
# Procedure, shortened: as §1
# SpLsb4 = target: SpLsb4
# Procedure, shortened: as §1
# SpMyo1 = target: SpMyo1
# Procedure, shortened: as §1
# SpNbp2 = target: SpNbp2
# Procedure, shortened: as §1
# SpPex13 = target: SpPex13
# Procedure, shortened: as §1
# SpRvs167 = target: SpRvs167
# Procedure, shortened: as §1
# SpSla1-D1-D2 = target: SpSla1-D1-D2
# Procedure, shortened: as §1
# SpSla1-D3 = target: SpSla1-D3
# Procedure, shortened: as §1
binder,measurement,setting,value
B1,SPOT peptide array binding signal intensity,AgAbp1,≤ 0
same,SPOT peptide array binding signal intensity,AgBbc1,14.8
same,SPOT peptide array binding signal intensity,AgBem1-D1,73
same,SPOT peptide array binding signal intensity,AgBzz1-D1,90
same,SPOT peptide array binding signal intensity,AgBzz1-D2,106
same,SPOT peptide array binding signal intensity,AgCyk3,14
same,SPOT peptide array binding signal intensity,AgFus1,1940
same,SPOT peptide array binding signal intensity,AgHof1,14.8
same,SPOT peptide array binding signal intensity,AgHse1,106
same,SPOT peptide array binding signal intensity,AgLsb1,≤ 0
same,SPOT peptide array binding signal intensity,AgLsb4,262
same,SPOT peptide array binding signal intensity,AgMyo5,≤ 0
same,SPOT peptide array binding signal intensity,AgNbp2,25
same,SPOT peptide array binding signal intensity,AgRvs167,3.67
same,SPOT peptide array binding signal intensity,AgSho1,120
same,SPOT peptide array binding signal intensity,AgSla1-D1-D2,11
same,SPOT peptide array binding signal intensity,AgSla1-D3,5
same,SPOT peptide array binding signal intensity,CaAbp1-D1,43
same,SPOT peptide array binding signal intensity,CaAbp1-D2,2
same,SPOT peptide array binding signal intensity,CaBbc1,55.2
same,SPOT peptide array binding signal intensity,CaBem1-D1,28.5
same,SPOT peptide array binding signal intensity,CaBzz1-D1,268
same,SPOT peptide array binding signal intensity,CaBzz1-D2,175
same,SPOT peptide array binding signal intensity,CaCyk3,37
same,SPOT peptide array binding signal intensity,CaFus1,3880
same,SPOT peptide array binding signal intensity,CaHof1,≤ 0
same,SPOT peptide array binding signal intensity,CaHse1,10.5
same,SPOT peptide array binding signal intensity,CaLsb1,0.5
same,SPOT peptide array binding signal intensity,CaLsb4,≤ 0
same,SPOT peptide array binding signal intensity,CaMyo5,24
same,SPOT peptide array binding signal intensity,CaNbp2,171
same,SPOT peptide array binding signal intensity,CaRvs167,45.8
same,SPOT peptide array binding signal intensity,CaRvs167-3,538
same,SPOT peptide array binding signal intensity,CaSho1,497
same,SPOT peptide array binding signal intensity,CaSla1-D1-D2,11
same,SPOT peptide array binding signal intensity,CaSla1-D3,170
same,SPOT peptide array binding signal intensity,ScAbp1,3
same,SPOT peptide array binding signal intensity,ScBbc1,4
same,SPOT peptide array binding signal intensity,ScBem1-D1,9
same,SPOT peptide array binding signal intensity,ScBzz1-D1,97
same,SPOT peptide array binding signal intensity,ScBzz1-D2,619
same,SPOT peptide array binding signal intensity,ScCyk3,121
same,SPOT peptide array binding signal intensity,ScFus1,3300
same,SPOT peptide array binding signal intensity,ScHof1,≤ 0
same,SPOT peptide array binding signal intensity,ScHse1,500
same,SPOT peptide array binding signal intensity,ScLsb1,≤ 0
same,SPOT peptide array binding signal intensity,ScLsb2,≤ 0
same,SPOT peptide array binding signal intensity,ScLsb3,6.5
same,SPOT peptide array binding signal intensity,ScLsb4,7
same,SPOT peptide array binding signal intensity,ScMyo3,≤ 0
same,SPOT peptide array binding signal intensity,ScMyo5,1
same,SPOT peptide array binding signal intensity,ScNbp2,71.5
same,SPOT peptide array binding signal intensity,ScPex13,19.8
same,SPOT peptide array binding signal intensity,ScRvs167,6
same,SPOT peptide array binding signal intensity,ScSho1,910
same,SPOT peptide array binding signal intensity,ScSla1-D1-D2,8
same,SPOT peptide array binding signal intensity,ScSla1-D3,22
same,SPOT peptide array binding signal intensity,SpAbp1-D1,≤ 0
same,SPOT peptide array binding signal intensity,SpBbc1,18
same,SPOT peptide array binding signal intensity,SpBzz1-D1,314
B2,SPOT peptide array binding signal intensity,AgAbp1,≤ 0
same,SPOT peptide array binding signal intensity,AgBbc1,2.75
same,SPOT peptide array binding signal intensity,AgBem1-D1,11.5
same,SPOT peptide array binding signal intensity,AgBzz1-D1,44
same,SPOT peptide array binding signal intensity,AgBzz1-D2,77
same,SPOT peptide array binding signal intensity,AgCyk3,7
same,SPOT peptide array binding signal intensity,AgFus1,68
same,SPOT peptide array binding signal intensity,AgHof1,13.8
same,SPOT peptide array binding signal intensity,AgHse1,616
same,SPOT peptide array binding signal intensity,AgLsb1,2
same,SPOT peptide array binding signal intensity,AgLsb4,25
same,SPOT peptide array binding signal intensity,AgMyo5,1
same,SPOT peptide array binding signal intensity,AgNbp2,0.5
same,SPOT peptide array binding signal intensity,AgRvs167,2.33
same,SPOT peptide array binding signal intensity,AgSho1,9.5
same,SPOT peptide array binding signal intensity,AgSla1-D1-D2,3
same,SPOT peptide array binding signal intensity,AgSla1-D3,4
same,SPOT peptide array binding signal intensity,CaAbp1-D1,≤ 0
same,SPOT peptide array binding signal intensity,CaAbp1-D2,≤ 0
same,SPOT peptide array binding signal intensity,CaBbc1,1.5
same,SPOT peptide array binding signal intensity,CaBem1-D1,1
same,SPOT peptide array binding signal intensity,CaBzz1-D1,72
same,SPOT peptide array binding signal intensity,CaBzz1-D2,26.2
same,SPOT peptide array binding signal intensity,CaCyk3,2
same,SPOT peptide array binding signal intensity,CaFus1,1120
same,SPOT peptide array binding signal intensity,CaHof1,1
same,SPOT peptide array binding signal intensity,CaHse1,6.5
same,SPOT peptide array binding signal intensity,CaLsb1,1
same,SPOT peptide array binding signal intensity,CaLsb4,≤ 0
same,SPOT peptide array binding signal intensity,CaMyo5,27.2
same,SPOT peptide array binding signal intensity,CaNbp2,122
same,SPOT peptide array binding signal intensity,CaRvs167,1.17
same,SPOT peptide array binding signal intensity,CaRvs167-3,17
same,SPOT peptide array binding signal intensity,CaSho1,222
same,SPOT peptide array binding signal intensity,CaSla1-D1-D2,≤ 0
same,SPOT peptide array binding signal intensity,CaSla1-D3,10.8
same,SPOT peptide array binding signal intensity,ScAbp1,≤ 0
same,SPOT peptide array binding signal intensity,ScBbc1,≤ 0
same,SPOT peptide array binding signal intensity,ScBem1-D1,1
same,SPOT peptide array binding signal intensity,ScBzz1-D1,43
same,SPOT peptide array binding signal intensity,ScBzz1-D2,19
same,SPOT peptide array binding signal intensity,ScCyk3,54.5
same,SPOT peptide array binding signal intensity,ScFus1,159
same,SPOT peptide array binding signal intensity,ScHof1,≤ 0
same,SPOT peptide array binding signal intensity,ScHse1,628
same,SPOT peptide array binding signal intensity,ScLsb1,1.5
same,SPOT peptide array binding signal intensity,ScLsb2,≤ 0
same,SPOT peptide array binding signal intensity,ScLsb3,≤ 0
same,SPOT peptide array binding signal intensity,ScLsb4,≤ 0
same,SPOT peptide array binding signal intensity,ScMyo3,2.5
same,SPOT peptide array binding signal intensity,ScMyo5,≤ 0
same,SPOT peptide array binding signal intensity,ScNbp2,23.5
same,SPOT peptide array binding signal intensity,ScPex13,≤ 0
same,SPOT peptide array binding signal intensity,ScRvs167,≤ 0
same,SPOT peptide array binding signal intensity,ScSho1,158
same,SPOT peptide array binding signal intensity,ScSla1-D1-D2,≤ 0
same,SPOT peptide array binding signal intensity,ScSla1-D3,6.5
same,SPOT peptide array binding signal intensity,SpAbp1-D1,≤ 0
same,SPOT peptide array binding signal intensity,SpBbc1,4
same,SPOT peptide array binding signal intensity,SpBzz1-D1,201
same,SPOT peptide array binding signal intensity,SpBzz1-D2,≤ 0
same,SPOT peptide array binding signal intensity,SpCyk3,2
same,SPOT peptide array binding signal intensity,SpHof1,28.8
same,SPOT peptide array binding signal intensity,SpHof1-2,19
same,SPOT peptide array binding signal intensity,SpHof1-3,214
same,SPOT peptide array binding signal intensity,SpHse1,481
same,SPOT peptide array binding signal intensity,SpLsb1,≤ 0
same,SPOT peptide array binding signal intensity,SpLsb4,≤ 0
same,SPOT peptide array binding signal intensity,SpMyo1,≤ 0
same,SPOT peptide array binding signal intensity,SpNbp2,16.5
same,SPOT peptide array binding signal intensity,SpPex13,4
same,SPOT peptide array binding signal intensity,SpRvs167,3.5
same,SPOT peptide array binding signal intensity,SpSla1-D1-D2,4
same,SPOT peptide array binding signal intensity,SpSla1-D3,≤ 0
